From PubChem BioAssay
The source made the active and inactive calls. Unless noted, the rule behind the calls is not given here.

Columns and labels:
[1] = system: Wnt5a (protein binding on small-molecule microarray); assay: small molecules binding Wnt5a protein – biophysical, small-molecule microarray, 635/667 nm fluorescence, primary screen (AID 1142); conditions: 635 nm fluorescence, higher = more signal;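 note: fluorescence read at 667 nm with signal to noise per printed feature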
[2] = ATP-based viability of Huh7 replicon cells – cell-based, CellTiter-Glo luminescence, basal, 48 h, cytotoxicity control for HCV replication inhibitor project, primary screen (AID 1143); conditions: higher = more signal, called active from +8 up or from −8 down;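 note: Huh7 hepatoma cells carrying a hepatitis C replication reporter with no stimulus; test concentration not given here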
[3] = Pseudomonas biofilm growth suppression – PAO1 strain, BacTiter-Glo luminescence, LB-PBS, primary screen (AID 1144); conditions: P. aeruginosa PAO1 biofilm, 12 h, higher = more signal
[4] = basal CRE-LacZ reporter activity in PC12 – cell-based, unstimulated, primary screen (AID 1145); conditions: no forskolin, luminescence, 4.5 h, higher = more signal, called active from +8 up or from −8 down
[5] = forskolin-driven CRE-LacZ activity in PC12 – cell-based, CRE-LacZ reporter, forskolin-stimulated, primary screen (AID 1146); conditions: luminescence, 4.5 h, higher = more signal, called active from +8 up or from −8 down;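 note: PC12 cells with 6xCRE LacZ reporter stimulated by forskolin 10 µM; beta-galactosidase reporter signal reflecting CREB driven transcription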
[6] = target: Streptavidin (Streptomyces avidinii) (UniProt P22629); assay: compounds binding control protein streptavidin – biophysical, small-molecule microarray, 635/667 nm fluorescence, artefact control for SMM compound annotation, primary screen (AID 1147); conditions: higher = more signal;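 note: signal reflects streptavidin binding to arrayed compounds as a control protein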
Streptavidin (Streptomyces avidinii), sequence (P22629 whole entry, looked up): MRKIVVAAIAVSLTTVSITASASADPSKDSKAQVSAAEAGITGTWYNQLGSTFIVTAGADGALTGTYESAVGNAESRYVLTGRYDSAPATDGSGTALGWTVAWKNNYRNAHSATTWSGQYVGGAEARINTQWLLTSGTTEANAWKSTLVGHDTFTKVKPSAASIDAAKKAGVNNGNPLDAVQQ

[7] = probe aInhba binding on compound microarray – biochemical, small-molecule microarray, 635/667 nm fluorescence, primary screen (AID 1148); conditions: higher = more signal;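 note: score merges 667nm spot fluorescence with signal-to-noise for antibody binding to printed compounds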
Torsin-1A (Homo sapiens) [8] = target: Torsin-1A (Homo sapiens) (UniProt O14656); assay: TOR1A wild-type binding on microarray – cell lysate, small-molecule microarray, lysate, 635/667 nm, primary screen (AID 1149); conditions: COS7 hTOR1A-WT lysate, 635 nm fluorescence, higher = more signal
Torsin-1A (Homo sapiens), sequence (O14656 whole entry, looked up): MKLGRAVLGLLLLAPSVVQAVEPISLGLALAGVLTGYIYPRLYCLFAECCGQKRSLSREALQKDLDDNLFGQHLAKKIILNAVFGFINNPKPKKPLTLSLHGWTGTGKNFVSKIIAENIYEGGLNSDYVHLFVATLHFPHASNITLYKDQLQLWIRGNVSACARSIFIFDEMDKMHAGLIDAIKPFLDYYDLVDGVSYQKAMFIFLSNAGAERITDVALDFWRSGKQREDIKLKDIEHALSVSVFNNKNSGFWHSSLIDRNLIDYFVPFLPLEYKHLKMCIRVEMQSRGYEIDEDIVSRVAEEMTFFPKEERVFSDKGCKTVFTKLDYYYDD

Torsin-1A (Homo sapiens) [9] = target: Torsin-1A (Homo sapiens) (UniProt O14656); assay: torsin A mutant lysate binding on microarrays – cell lysate, small-molecule microarray, COS7 lysate, 635/667 nm fluorescence, primary screen (AID 1150); conditions: COS7 hTOR1A mutant lysate, 635 nm fluorescence, higher = more signal;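 note: score pools 667 nm emission and signal to noise measuring lysate protein binding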
[10] = system: Sonic hedgehog protein (Shh); assay: Sonic hedgehog microarray binding compounds – biochemical, small-molecule microarray, 635/667 nm fluorescence, primary screen (AID 1151); conditions: 635 nm fluorescence, higher = more signal;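 note: Shh protein binding to compounds spotted on small-molecule microarray slides; score combines spot fluorescence intensity with signal-to-noise across triplicate slides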

SMILES	composite z-score [1]	z-score [2]	z-score [3]	z-score [4]	z-score [5]	composite z-score [6]	composite z-score [7]	composite z-score (Torsin-1A (Homo sapiens) [8])	composite z-score (Torsin-1A (Homo sapiens) [9])	composite z-score [10]
C=C(CCCC)C(=O)CC[C@@H](OC(C)=O)c1ccc(OCCO)cc1	0.791	-0.742 (inactive)	-1.12 (inactive)	0.653 (inactive)	-0.101 (inactive)	-0.871	0.0154	1.34	0.084	1.52
C[C@]1(C(=O)NCC(F)(F)F)c2ccccc2C(=O)N(Cc2cc(C(F)(F)F)cc(C(F)(F)F)c2)[C@H]1c1ccc(CO)cc1	-0.127	-0.286 (inactive)	0.878 (inactive)	0.324 (inactive)	0.0167 (inactive)	-0.7	-0.0963	-0.469	-0.34	-0.21
CC(C)C[C@@H]1NC(=O)[C@@H]2C[C@H](C(=O)NCCCCCCNC(=O)CS)[C@H](c3ccc(O)cc3)N2C1=O	0.841	-1.88 (inactive)	-0.00979 (inactive)	-0.268 (inactive)	-0.439 (inactive)	0.813	-0.0933	0.887	1.21	2.21
COc1ccc(C(=O)Nc2ccc(CN3C(=O)[C@]4(O[C@H](CC(=O)N(CCO)Cc5ccccc5)[C@@H]([Si](C)(C)c5ccc(OC)cc5)[C@@H]4C)c4ccccc43)cc2)cc1	0.334	-4.06 (inactive)	0.52 (inactive)	0.339 (inactive)	-0.221 (inactive)	-0.138	-0.128	0.689	-0.0595	1.94
CCN1C(=O)C2CC(=O)C3C(CN(S(=O)(=O)c4ccc(C)cc4)C3c3ccc(C)cc3)C2C1=O (stereo not given)	0.235	-1.49 (inactive)	1.03 (inactive)	-0.676 (inactive)	-0.202 (inactive)	0.851	-0.0471	0.364	0.915	0.184
O=C1NC(=O)C2C1C=CC(C(O)C1CCCCC1)N2Nc1ccccn1 (stereo not given)	0.0408	1.06 (inactive)	-1.42 (inactive)	0.433 (inactive)	1.29 (inactive)	-0.15	-0.0762	0.254	0.852	0.278
CC1C2C(CCCO)=CC(C3C(=O)N(C)C(=O)C23)N1Cc1cccc(OC(F)(F)F)c1 (stereo not given)	0.164	-0.293 (inactive)	0.403 (inactive)	-0.0142 (inactive)	-0.733 (inactive)	2.22	0.143	0.76	1.47	0.113
C=CCC(OC(C)=O)[C@@H]1[C@@H](N(Cc2ccc(-c3ccccc3)cc2)C(=O)Cc2ccc(OC)cc2)c2cc(OCCCO)ccc2N1C(=O)c1ccc2ccccc2c1 (stereo not given in full)	-0.0966	-1.35 (inactive)	0.832 (inactive)	1.37 (inactive)	0.385 (inactive)	1.14	-0.153	-0.137	-0.451	0.234
O=C(NCC(F)(F)F)[C@@H]1c2ccccc2C(=O)N(Cc2cc(C(F)(F)F)cc(C(F)(F)F)c2)[C@H]1c1ccc(CO)cc1	0.362	-1.49 (inactive)	-0.483 (inactive)	0.701 (inactive)	-1 (inactive)	-0.49	0.0074	0.325	0.201	0.363
COc1ccc(NN2C(C(O)c3ccc(F)cc3)C=CC3C(=O)N(C4CCCCC4)C(=O)C32)cc1 (stereo not given)	0.0942	-0.591 (inactive)	-0.796 (inactive)	1.24 (inactive)	1.08 (inactive)	1.58	0.112	0.638	0.197	0.244
COc1ccc(CCNC(=O)[C@@]2(C)c3ccccc3C(=O)N(Cc3ccc(OC(F)(F)F)cc3)[C@H]2c2ccc(CO)cc2)cc1	0.887	-4.18 (inactive)	0.175 (inactive)	-0.179 (inactive)	0.175 (inactive)	-0.535	-0.166	0.43	1.43	1.23
COCCCNC(=O)[C@]1(Cc2ccccc2N=[N+]=[N-])N=C(c2ccc(OCCCO)cc2)O[C@@H]1c1ccccc1	0.637	-3.94 (inactive)	0.542 (inactive)	1.76 (inactive)	-1.66 (inactive)	1.58	0.974	0.303	1.09	-0.223
COc1ccc(C(O)C2C=CC3C(=O)N(C)C(=O)C3N2Nc2ccccc2)cc1 (stereo not given)	-0.0927	-2.05 (inactive)	-0.371 (inactive)	-0.143 (inactive)	0.459 (inactive)	1.41	0.195	0.271	0.994	0.011
COC(=O)C1=CC(CCCO)=CC(c2ccc(CN3CCCC3)cc2)N(C)C=C1C(=O)OC (stereo not given)	0.408	0.209 (inactive)	0.0505 (inactive)	-0.464 (inactive)	-0.0736 (inactive)	0.532	0.0658	-1.01	-0.418	-0.284
COc1ccc(NN2C(C(O)c3ccccc3)C=CC3C(=O)N(C4CCCCC4)C(=O)C32)cc1 (stereo not given)	0.272	-2.44 (inactive)	-1.71 (inactive)	0.127 (inactive)	1.65 (inactive)	0.929	0.19	0.473	0.37	0.871
COCCOC(=O)N1C(=O)[C@@]2(c3cc(C#CC4(O)CCCCCC4)ccc31)[C@H](C(N)=O)[C@H]1C(=O)O[C@H](c3ccccc3)[C@H](c3ccccc3)N1[C@@H]2c1ccc(OCCO)cc1	0.309	-4.36 (inactive)	-0.295 (inactive)	0.362 (inactive)	0.0846 (inactive)	0.84	0.201	0.838	0.637	1.24
C[C@]1(C(=O)NC2CC2)c2ccccc2C(=O)N(Cc2cc(F)cc(C(F)(F)F)c2)[C@H]1c1ccc(CO)cc1	-0.76	-2.15 (inactive)	-1.05 (inactive)	0.764 (inactive)	0.864 (inactive)	-0.827	-0.242	-2.36	0.416	1.62
C=C(COC)C(=O)CC[C@H](OC(C)=O)c1ccccc1OCCO	0.0375	-4.1 (inactive)	-0.0151 (inactive)	6.35 (inactive)	4.62 (inactive)	-0.955	0.858	2.34	0.851	1.8
